Data: PubChem BioAssay (EPA / NIEHS)
The source made the active and inactive calls. The calls were made as follows: active = hit-call score of the fitted dose curve at least 0.9, where 1 is the maximum; inactive = score below 0.9.

test: ATG_AP_1_CIS: Attagene CIS-FACTORIAL HepG2 Assay for human Activator Protein 1 (AP-1) (AID 2282931); conditions: HepG2 Attagene cis-factorial AP-1 reporter mRNA; actives raise or lower the signal
Description: ATG_CIS is a cell-based, multiplexed-readout assay that uses HepG2, a human liver cell line, with measurements taken at 24 hours after chemical dosing in a 24-well plate.ATG_AP_1_CIS is one of 52 assay component(s) measured or calculated from the ATG_CIS assay. It is designed to make measurements of mRNA induction, a form of inducible reporter, as detected with fluorescence intensity signals by Reverse transcription polymerase chain reaction (RT-PCR) and Capillary electrophoresis technology.Data from the assay component ATG_AP_1_CIS was analyzed into 1 assay endpoint. This assay endpoint, ATG_AP_1_CIS, was analyzed with bidirectional fitting relative to DMSO as the negative control and baseline of activity. Using a type of inducible reporter, measures of mRNA for gain or loss-of-signal activity can be used to understand the reporter gene at the transcription factor-level as they relate to the gene FOS and JUN. Furthermore, this assay endpoint can be referred to as a primary readout, because this assay has produced multiple assay endpoints where this one serves a reporter gene function. To generalize the intended target to other relatable targets, this assay endpoint is annotated to the dna binding intended target family, where the subfamily is basic leucine zipper.
Human liver HepG2 cells are transiently transfected with multiple reporter transcription units (MRTUs) in 6-well plates using FuGene 6 reagent (Roche; 3 ml FuGene/1 mg DNA). The MRTU constructs are regulated by a cis-regulating element (promoter). […] A major difference between the CIS and TRANS system is that in CIS activities of endogenous TFs are measured, whereas the TRANS assay evaluates changes in activities of exogenous, chimeric NR-Gal4 proteins. […] At the end of 24 hour incubation, total RNA was isolated using TriZol reagent (Invitrogen). The isolated RNA is then reverse-transcribed using oligo(dT) primer and Mo-MLV reverse transcriptase (Invitrogen) with DNAse I (Ambion) treatment for 30 min. The one-tenth of the produced cDNA was amplified by PCR using Taq DNA polymerase (Invitrogen) and two reporter sequence-specific primers. The PCR products were fluorescently labeled by primer extension with 6-arboxyfluorescein (6-FAM) 5'-labeled reporter sequence-specific primer (2 min at 95 C, 20 s at 68 C and 10 min at 72 C) and these products were digested with 5U of HpaI (New England Biolabs) for 2h at 37 C. The fragments were purified using Qiaquick PCR columns (Qiagen), analyzed on an ABI 3130xL genetic analyzer (Applied Biosystems) with peak positions identified by using a set of X-rhodamine (ROX)-labeled MapMarker1000 molecular weight standards (BioVentures). The raw capillary electrophoresis data was processed using Attagraph software (Attagene).

Q: For `CCCCCCCCCCOC(C)=O`, which outcome is on record?
A: inactive

Q: For `COC(=O)c1c(C)cc(O)c(C)c1O`, which outcome is on record?
A: inactive

Q: Which outcome does the source give for `CCCCCCOC(=O)C(C)CC` (stereo not given) here?
A: inactive

Q: Which outcome does the source give for `O=C(O)C(c1ccc(Cl)cc1)c1ccc(Cl)cc1` here?
A: inactive

Q: Which outcome does the source give for `O=C1CCCCCN1SSN1CCCCCC1=O` here?
A: inactive

Q: With `Cc1ccc(OC(=O)CC(C)C)cc1` as the compound, how does the outcome read?
A: inactive

Q: For `CN(C)c1ccc(N=Nc2ccccc2C(=O)O)cc1`, which AC50 is on record?
A: 37.7 µM (active)

Q: With `O=C(O)CCCC[C@@H]1SC[C@@H]2NC(=O)N[C@@H]21` as the compound, how does the outcome read?
A: inactive

Q: For `CC=C1CC2C=CC1C2` (stereo not given), which AC50 is on record?
A: 67.1 µM (active)

Q: For `CC[C@H]1OC(=O)[C@H](C)[C@@H](O[C@H]2C[C@@](C)(OC)[C@@H](O)[C@H](C)O2)[C@H](C)[C@@H](O[C@@H]2O[C@H](C)C[C@H](N(C)C)[C@H]2O)[C@](C)(O)C[C@@H](C)C(=NOCOCCOC)[C@H](C)[C@@H](O)[C@]1(C)O`, which outcome is on record?
A: inactive

Q: Which outcome does the source give for `c1ccc2c(c1)ccc1ncccc12` here?
A: inactive

Q: With `Cc1cccc(C(=O)O)c1` as the compound, how does the outcome read?
A: inactive

Q: Which outcome does the source give for `Cc1cc(C)c(C)c(O)c1` here?
A: inactive

Q: For `CCCCCCCCCCOS(=O)(=O)O`, which outcome is on record?
A: inactive

Q: With `COC(=O)/C=C\C(=O)O` as the compound, how does the outcome read?
A: inactive

Q: With `COc1cc(NC(=O)CC(C)=O)c(OC)cc1Cl` as the compound, how does the outcome read?
A: inactive

Q: With `CNC(=S)N(C)C` as the compound, how does the outcome read?
A: inactive

Q: Which outcome does the source give for `CC(=O)Nc1ccc2c(c1)Cc1cc(NC(C)=O)ccc1-2` here?
A: inactive

Q: For `NNC(=O)c1cccc(C(=O)NN)c1`, which outcome is on record?
A: inactive

Q: For `C/C=C\C/C=C/CCCCCCCCOC(C)=O`, which AC50 is on record?
A: 134 µM (active)

Q: Which AC50 does the source give for `CCOC(=O)c1ccccc1C(=C1C=C(Br)C(=O)C(Br)=C1)c1cc(Br)c(O)c(Br)c1` here?
A: 51.7 µM (active)

Q: Which outcome does the source give for `NC(=O)N=NC(N)=O` here?
A: inactive

Q: For `CCO[Si](C)(OCC)OCC`, which outcome is on record?
A: inactive

Q: With `CC(C)c1ccc(C#N)cc1` as the compound, how does the outcome read?
A: inactive

Q: For `CC(=O)c1ccc2c(c1)CCCC2`, which outcome is on record?
A: inactive

Q: With `COCc1c(C(C)C)nc(C(C)C)c(/C=C/[C@@H](O)C[C@@H](O)CC(=O)O)c1-c1ccc(F)cc1` as the compound, how does the outcome read?
A: inactive

Q: Which AC50 does the source give for `O=C(C(Cl)Cl)N1CCOC12CCCCC2` here?
A: 69.1 µM (active)

Q: Which outcome does the source give for `Cc1cccc(N(C)C(=S)Oc2ccc3ccccc3c2)c1` here?
A: inactive

Q: Which outcome does the source give for `O=c1cc[nH]c(=S)[nH]1` here?
A: inactive

Q: For `CC1(C)O[C@@H]2C[C@H]3[C@@H]4C[C@H](F)C5=CC(=O)C=C[C@]5(C)[C@@]4(F)[C@@H](O)C[C@]3(C)[C@]2(C(=O)CO)O1`, which outcome is on record?
A: inactive

Q: Which outcome does the source give for `CCCC(C)CCC(C)=O` (stereo not given) here?
A: inactive

Q: Which outcome does the source give for `CC(C)(C)c1ccc(OC(=O)c2ccccc2O)cc1` here?
A: inactive

Q: Which outcome does the source give for `CC(=O)OCc1ccco1` here?
A: inactive

Q: With `CCCC(=O)OCc1ccccc1` as the compound, how does the outcome read?
A: inactive

Q: For `CCCCCCCCCCCSCC(=O)O`, which outcome is on record?
A: inactive

Q: With `c1ccc2c(c1)ccc1cc3c(ccc4ccccc43)cc12` as the compound, how does the outcome read?
A: inactive

Q: Which outcome does the source give for `C=CCCCCCCCCC(=O)OCCCC` here?
A: inactive

Q: For `CC(C)c1ccc(C=O)cc1`, which outcome is on record?
A: inactive

Q: Which AC50 does the source give for `CC(C)(c1cc(Br)c(OCCO)c(Br)c1)c1cc(Br)c(OCCO)c(Br)c1` here?
A: 36.6 µM (active)

Q: For `CCCCCC/C=C\CCCCCCCC(=O)O`, which outcome is on record?
A: inactive
